Compounds with a hit are over-represented: about 11% of the library has one in this group of screens.
HCV inh = qHTS Assay for Inhibitors of Hepatitis C Virus (HCV); 340,000 compounds, 3.4% hits; Potency, µM (doses to about 41.8 µM), for the others: at the top dose activity change, negative = inhibition, usual class: inhibitors; Huh7.5.1 HCVcc-Cre infection, luciferase reporter, 44 h; AID 651820, 2012
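HCVcc-Cre virus at an moi near 0.5 was added right after compound to cells cultured 4 h from seeding (1,000 cells/well). Luciferase activity was determined 44 h later, 15 min after substrate addition at RT.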
AmpC inh no detg = qHTS Inhibitors of AmpC Beta-Lactamase (assay without detergent); AID 485341, 2010; 330,000 compounds, 0.52% hits; AmpC nitrocefin hydrolysis, absorbance 480 nm, 0.0001% Triton; P00811; Potency, µM (titrated, usually from 57.1 µM), without a hit: at the top dose activity change, negative = inhibition, hits mostly inhibitors;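 also: plate controls were no compound for no effect and no enzyme for full effect; nearly all actives have a fitted effect of over 20% in size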
Target sequence (P00811 whole entry, looked up): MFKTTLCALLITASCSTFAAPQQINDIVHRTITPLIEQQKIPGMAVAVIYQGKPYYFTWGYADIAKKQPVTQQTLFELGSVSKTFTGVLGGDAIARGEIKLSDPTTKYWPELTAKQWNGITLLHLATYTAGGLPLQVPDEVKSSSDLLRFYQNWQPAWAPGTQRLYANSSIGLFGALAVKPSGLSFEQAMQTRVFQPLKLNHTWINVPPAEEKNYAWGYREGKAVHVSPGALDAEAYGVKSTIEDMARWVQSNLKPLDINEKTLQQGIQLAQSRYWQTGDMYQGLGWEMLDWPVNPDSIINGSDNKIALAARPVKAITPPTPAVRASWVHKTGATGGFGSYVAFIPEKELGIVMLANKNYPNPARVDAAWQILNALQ
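AmpC (5.3 nM in the dispensed reagent) in 20 mM phosphate pH 7.0 with 0.01% (detergent screen) or 0.0001% Triton X-100 was preincubated with compounds for 15 min at room temperature. Nitrocefin was then added from an 800 uM solution, and hydrolysis was followed at 480 nm.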
AmpC detergent = qHTS Inhibitors of AmpC Beta-Lactamase (assay with detergent). Potency, µM (doses to about 114 µM), without a hit: at the top dose activity change, negative = inhibition, actives largely listed as inhibitors. P00811. AmpC hydrolysis of nitrocefin, absorbance 480 nm, 0.01% Triton. 370,000 compounds, 0.041% hits;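 also: 0% = no-compound wells and -100% = no-enzyme wells; nearly all actives have a fitted effect of over 25% in size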
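20 mM phosphate pH 7.0 + 0.01% (detergent screen) or 0.0001% Triton X-100; 5.3 nM AmpC reagent; cpd preinc 15 min RT; nitrocefin (800 uM stock) to start; A480 q20 s × 4 min; Activity was normalised to no-enzyme and no-compound control wells.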
AMA1-RON2 inh = qHTS for Inhibitors of AMA1-RON; Towards Development of Antimalarial Drug Lead: Primary Screen. Plasmodium falciparum AMA1 (3D7) - RON2 peptide interaction. AlphaScreen AMA1-biotinylated RON2 peptide binding. Potency, µM (series often up to 58.2 µM), inactives show at the highest dose activity change, negative = inhibition, most hits filed as inhibitors. 360,000 compounds, 0.2% hits. AID 720542, 2013;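 also: 0% = vehicle wells and -100% = peptide control; nearly all actives have a fitted effect of over 45% in size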
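AMA1 (3D7) with his tag at 25 nM final met compounds first, then biotinylated RON2 peptide at 25 nM; detection used donor plus acceptor beads, 10 µg/mL apiece, read by AlphaScreen after 30 min at room temperature.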
Pf growth 48h = Primary qHTS for delayed death inhibitors of the malarial parasite plastid, 48 hour incubation; P. falciparum luciferase growth in erythrocytes, 48 h; Potency, µM (series often up to 28.7 µM), for the others: top-dose activity change, negative = inhibition, usual class: inhibitors; 310,000 compounds, 5.9% hits; AID 504832, 2011
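Firefly luciferase activity from engineered P. falciparum reports growth; inhibitors lower the luminescent signal. Cultures contained 2% hematocrit erythrocytes at 0.1% final parasitemia.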
Pf growth 96h = Primary qHTS for delayed death inhibitors of the malarial parasite plastid, 96 hour incubation. P. falciparum luciferase reporter growth, 96 h. Potency, µM (series often up to 28.7 µM), inactives show at the top dose activity change, negative = inhibition, hits mostly inhibitors. 320,000 compounds, 6.9% hits
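Erythrocytes infected with luciferase-expressing P. falciparum were dispensed at 2% hematocrit and 0.05% parasitemia (final), then incubated with compounds 96 hours at 37 C in 5% CO2. Luminescence after detection reagent addition reported growth.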
* = called active by the depositor; ? = inconclusive; . = no result given; [ ] = dose if it differs, or a comment. Calls follow the shape of the dose curve; as a rule, active = well fitted curve in the direction sought with a large enough effect; inconclusive = small, poorly fitted or top-dose-only effect, or another doubt; inactive = no such curve, though single readings can be large; an effect the other way counts as inactive or inconclusive. Unless noted, % is scaled to controls: 0 for no effect and ±100 for the full control effect; potency is read from the fitted curve at half-maximal effect.

SMILES	HCV inh	AmpC inh no detg	AmpC detergent	AMA1-RON2 inh	Pf growth 48h	Pf growth 96h
CCCCN(CC)CCCNC(=O)c1cc2c(-c3ccc(OC)c(OC)c3)nn(C)c2s1	?	40%	1%	-6%	2.6µM*	?
FC(F)(F)c1nc2ccccc2nc1N/N=C/c1c(Cl)cccc1Cl	-1%	?	-6%	1%	9.3µM*	-8%
CCOc1ccc(CCNC(=O)C2CCN(c3ncnc4c3nc3n4CCCCC3)CC2)cc1	.	.	1%	.	.	.
COc1ccccc1CNCc1ccc(OC)c(OC)c1OC	2%	-20%	1%	-11%	-28%	10µM*
CC(=O)N1CCc2nc3sc(C(=O)c4ccc(F)cc4)c(N)c3c(C(F)(F)F)c2C1	.	.	1%	.	.	.
OCCNCc1cc(Br)ccc1OCc1ccc(Cl)cc1	?	-1%	-2%	15%	?	?
CCOc1ccccc1NC(=O)CSc1nnc(-c2ccccn2)n1Cc1ccco1	?	31%	-11%	1%	?	3.7µM*
Cc1ccc(C(=O)N2c3ccc(C)cc3C(C)(c3ccccc3)CC2(C)C)cc1 (configuration not stated)	.	.	1%	.	.	.
COC(=O)c1cc(O)cc(OC)c1Oc1cc(C)cc(O)c1C(=O)O	14%	-40%	3%	?	2.6µM*	-4%
CCN(CC)CCCNC(=O)CCCn1c(=O)[nH]c2ccc(Br)cc2c1=O	.	.	-1%	.	.	.
COc1ccc(Cl)cc1NC(=O)c1cccc(-n2cnnn2)c1	10µM*	-4%	-18%	1%	10%	17%
CC(C)=N/N=C1\NC(=O)C(C)S1 (configuration not stated)	17%	-30%	?	102%	4.7µM*	1.2µM*
COc1ccc(CN(C)CC(=O)Nc2cc3oc4ccccc4c3cc2OC)c(OC)c1	?	-8%	5%	1%	?	9.3µM*
CCN(CC)CCCNC(=O)c1cc2c(-c3cccc(OC)c3)nn(C)c2s1	11µM*	30%	5%	3%	8.3µM*	80%
O=C(c1ccc2c(c1)OCO2)N(CC1CCCO1)C1(C(=O)NC2CCCC2)CCCCC1 (configuration not stated)	-4%	40%	1%	-24%	12µM*	?
CCOC(=O)c1ccc(-n2c(CCC(=O)O)ccc2-c2ccccc2)cc1O	.	.	11%	.	.	.
COc1ccccc1NC(=O)C(=O)NCC(c1ccc2c(c1)OCO2)N1CCN(C)CC1 (configuration not stated)	.	.	4%	.	.	.
CCOc1ccccc1N(CC)C(=O)c1noc2c1COc1ccc(C)cc1-2	.	.	13%	.	.	.
Cc1cccc(-c2cc3c(nn2)-c2ccccc2C3=O)c1	-11%	-22%	-2%	-15%	1.3µM*	.
COc1ccc(Cn2c(CNS(=O)(=O)c3ccc(C)c(C)c3)nc3cccnc32)cc1	.	.	0%	.	.	.
CCC(C)N1CC23C=CC(O2)C(C(=O)OC)C3C1=O (configuration not stated)	8%	22µM*	2%	-2%	0%	?
COc1ccc(C2C(C(=O)Nc3cc(OC)c(OC)c(OC)c3)c3ccccc3C(=O)N2C)cc1 (configuration not stated)	-24%	115%	0%	3%	2.1µM*	16%
CCCCn1c(NS(=O)(=O)c2ccc(C)cc2)c(S(=O)(=O)c2ccccc2)c2nc3ccccc3nc21	?	-13%	-8%	-1%	?	4.1µM*
CCCS(=O)(=O)N1CCC(C(=O)NCCCOC(C)C)CC1	-2%	-1%	3%	12%	3%	9.3µM*
CCc1cc2c(COC(=O)CCNS(=O)(=O)c3cccc(C(F)(F)F)c3)cc(=O)oc2cc1O	?	-17%	-17%	-10%[11.6 µM]	4.7µM*	?
SMILES	HCV inh	AmpC inh no detg	AmpC detergent	AMA1-RON2 inh	Pf growth 48h	Pf growth 96h
CN(CCCNC(=O)c1cc2c(Cl)nc3ccccc3c2s1)Cc1ccccc1	13µM*	177%	-10%	?	3.3µM*	?
COc1ccc2c(CSc3nnc(-c4cccnc4)n3-c3ccccc3F)cc(=O)oc2c1	-14%	0%	0%	7%[11.6 µM]	?	6.6µM*
CCN1/C(=C2\SC(=S)N(Cc3ccccc3)C2=O)Sc2ccccc21	-4%	-17%	7%	?	-4%	49%
COc1ccc(-c2cc(C(=O)NCc3ccco3)c3ccccc3n2)cc1	-13%	64%	?	0%	?	3.3µM*
COc1ccccc1C(=O)Nc1cccc(C(=O)OCc2cc(=O)n3nc(C4CC4)sc3n2)c1	.	.	10%	.	.	.
CCOC(=O)c1c(C)c(-c2ccccc2)n(CC(=O)NCc2ccccc2)c1C	.	.	1%	.	.	.
COc1cc(-c2cc(OC)c3c(C)oc(C)c3c(=O)c2)ccc1O	?	0%	-13%	-10%	?	3.7µM*
CCOc1cc(-c2ccccc2)nc(N)n1	-6%	-23%	2%	21%	130%	-8%
CCOC(=O)C1=C(CN(C)Cc2ccccc2)NC(=O)NC1c1ccc(OC(C)C)cc1 (configuration not stated)	.	.	2%	.	.	.
O=C(c1ccc2ccccc2n1)N1CCN(c2ccccc2)CC1	1%	-7%	-1%	-7%	4%	.
COC(=O)c1ccc(NC(=O)C2CCN(c3ncnc4c3nc3n4CCCCC3)CC2)cc1	.	.	-6%	.	.	.
CC(=O)Nc1ccc(CN2CCC(CO)(CCOc3ccccc3)CC2)cc1	12%	-8%	1%	17%	24%	?
O=[N+]([O-])c1cc2c(cc1/C=N/Nc1nc(Nc3ccccc3)nc(N3CCCCC3)n1)OCO2	?	-28%	0%	27%	4.7µM*	2.9µM*
Cc1cc(C)nc(/N=C(\N)Nc2ccc(S(=O)(=O)Nc3nccc(C)n3)cc2)n1	?	-39%	-5%	2%	44%	4.1µM*
CCCCN(CC)CCCNC(=O)c1nn(-c2ccc(OC)cc2)c(=O)c2c1c1ccccc1n2C	.	.	-3%	.	.	.
Cc1ccc(C(=O)N(CC(=O)NC2CCCC2)Cc2cccs2)s1	-21%	-12%	-9%	-1%	-9%	1.5µM*
COc1ccc(CCN(Cc2ccccn2)C(=S)Nc2ccccc2F)cc1OC	22%	44%	1%	-6%	-24%	56%
O=C(C1CCC(Cn2c(=O)c3sccc3n(Cc3ccccc3F)c2=O)CC1)N1CCOCC1 (configuration not stated)	.	.	21%	.	.	.
Cc1ccc(Cl)cc1NC(=O)c1sc(-n2nc(C)c(Cc3ccc4c(c3)OCO4)c2C)nc1C	.	.	14%	.	.	.
